Screening results (PubChem BioAssay)
Compounds with a hit are over-represented: about 3.5% of the library has one in this group of screens.
Rv3671c protease = inhibitors of M. tuberculosis serine protease Rv3671c | hit rate 0.048% among 320,000 | inhibition, % at 5.96 µM; in the data active = inhibition above about 38%;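 also: extracellular domain of Rv3671c used as enzyme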
GDH-TPI inh = GDH-TPI coupled enzyme inhibition counter-screen; AID 588335; inhibition, % at 4.8 µM; GDH-TPI coupled enzyme counterscreen, NADH absorbance; hit rate 1.2% among 360,000; in the data active = inhibition above about 30%
FadD28 FP inh = inhibitors of Mycobacterium tuberculosis FadD28 bisubstrate binding | FadD28 bisubstrate probe binding, fluorescence polarization | inhibition, % at 12.5 µM | hit rate 0.22% among 360,000; in the data active = inhibition above about 8.5%, passing the limit was not always enough; inconclusive = no clear call, values can overlap the other calls
Mtb hypoxia inh = reduces hypoxia-regulated biosensor signal in M. tuberculosis. M. tuberculosis hypoxia-regulated fluorescent reporter, fluorescence. fluorescence inhibition, % (concentration not given with the values). hit rate 0.1% among 300,000. AID 1159583; in the data active = fluorescence inhibition mostly above about 23%, no sharp cut-off; inactive = mostly below about 17%
Mtb FBA inh = inhibitors of M. tuberculosis fructose-bisphosphate aldolase; P9WQA3; purified M. tuberculosis FBA, fluorescence read-out; hit rate 2.3% among 360,000; inhibition, % at 1 µM; in the data active = inhibition above about 27%
Target sequence (P9WQA3 whole entry, looked up): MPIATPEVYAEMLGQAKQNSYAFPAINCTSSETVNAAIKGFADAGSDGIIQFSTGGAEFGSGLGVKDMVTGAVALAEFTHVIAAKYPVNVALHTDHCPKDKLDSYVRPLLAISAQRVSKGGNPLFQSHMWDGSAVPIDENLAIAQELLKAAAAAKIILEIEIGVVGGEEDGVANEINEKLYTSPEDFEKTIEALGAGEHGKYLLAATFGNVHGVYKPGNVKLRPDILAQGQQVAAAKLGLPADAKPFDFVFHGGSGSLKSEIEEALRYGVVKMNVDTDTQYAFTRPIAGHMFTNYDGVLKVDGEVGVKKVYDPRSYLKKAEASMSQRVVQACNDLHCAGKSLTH
Mtb UGM inh = inhibitors of M. tuberculosis UDP-galactopyranose mutase. purified UGM, fluorescence polarization probe displacement. inhibition, % at 10 µM. hit rate 0.06% among 320,000. AID 504406; in the data active = inhibition above about 10%, passing the limit was not always enough; inconclusive = no clear call, values can overlap the other calls
Each line names hits and unclear results; the compound was inactive in the other large screens.

N#Cc1c(-c2ccc(F)cc2)cc(-c2cccnc2)nc1N	none (no result: Mtb hypoxia inh)
Cc1cccc(C(=O)N(C)c2nnc(-c3ccncc3)s2)c1	none (no result: Mtb hypoxia inh)
COc1ccc(C(C#N)N2CCCCC2)cc1OC (configuration not stated)	none
C=CCNC(=O)CSc1n[nH]c(-c2cc(Cl)ccc2OC)n1	none
O=C(O)COc1ccc(/C=C/c2ccc3cccc([N+](=O)[O-])c3n2)cc1	none (no result: Mtb UGM inh)
COc1ccc(/C=C(/NC(=O)c2ccccc2)c2nc3ccc(Cl)cc3[nH]2)cc1OC	GDH-TPI inh 36
Cc1c(-c2c(C#N)c(N)nc3c2CCCCCC3)cnn1C	Mtb FBA inh active (no result: Mtb hypoxia inh)
CCCn1nnc(NC(=S)NC(=O)c2ccc(-c3ccc(Br)cc3)o2)n1	GDH-TPI inh 35
CCOc1ccc(Nc2ccc(N)c(S(=O)(=O)O)c2)cc1	FadD28 FP inh 22.4 (no result: Rv3671c protease, Mtb UGM inh)
CSc1ccc(/C=N/n2c(C)cc(C)cc2=O)cc1	GDH-TPI inh 33 (no result: Mtb hypoxia inh)
COC(=O)c1ccc2c(C)c(C(C)(C)O)[nH]c2c1	Mtb FBA inh active
CSc1ccccc1NC(=O)c1cc2c(=O)n3ccccc3nc2s1	none
COc1cc(C=NNC(=O)c2nnn(-c3nonc3N)c2C(C)C)ccc1OCc1ccc(F)cc1	none (no result: Rv3671c protease, GDH-TPI inh, FadD28 FP inh, Mtb FBA inh, Mtb UGM inh)
COc1ccc2c(c1)C1=C(CC2)C(c2ccc(C)cc2)NC(=S)N1 (configuration not stated)	none
CCN(CC)c1ccc(/C=N/NC(=O)c2ccco2)c(O)c1	GDH-TPI inh 41 (no result: Mtb hypoxia inh)
COc1cc(/C=C/c2ccc3cccc(O)c3n2)cc(Br)c1OC	none
COc1cc(/C=N/N(C)c2ccccc2)cc(Cl)c1O	GDH-TPI inh 40 (no result: Mtb hypoxia inh)
COc1ccc(-c2nc3ccccc3c(=O)[nH]2)cc1	none
Nc1ccc(-c2nc3ccc(C(=O)O)cc3s2)cc1	GDH-TPI inh 54 (no result: Mtb FBA inh)
Cc1ccc(N(CCC#N)C(=O)CCl)cc1C	Mtb hypoxia inh 38
CNC(=S)N/N=C/c1ccc(-c2cccc(C(=O)O)c2)o1	GDH-TPI inh 85 (no result: Mtb hypoxia inh)
COc1ccc(/C=C/C(=O)Nc2nc(C)c(C(=O)N(C)C)s2)cc1	GDH-TPI inh 42
CCOC(=O)CNC(=O)c1sc(NC(=O)/C=C/c2ccccc2)nc1C	GDH-TPI inh 32
CCc1nnc(NC(=O)C(NC(=O)c2cccc(S(=O)(=O)N3CCOCC3)c2)C(C)C)s1 (configuration not stated)	none (no result: Rv3671c protease, GDH-TPI inh, FadD28 FP inh, Mtb FBA inh, Mtb UGM inh)
O=C(O)c1ccc2nc(-c3ccccc3)sc2c1	none
Cc1ccc(S(=O)(=O)NN=Cc2ccccc2O)cc1	none (no result: Rv3671c protease, GDH-TPI inh, FadD28 FP inh, Mtb FBA inh, Mtb UGM inh)
Cc1ccc2nc3nc(NCC4CCCO4)c(C(=O)NC4CCCCC4)cc3c(=O)n2c1 (configuration not stated)	none (no result: GDH-TPI inh, FadD28 FP inh, Mtb hypoxia inh, Mtb FBA inh)
CCOc1ccc(NC(=O)C2C(C(=O)O)C3(Cl)C(Cl)=C(Cl)C2(Cl)C3(Cl)Cl)cc1 (configuration not stated)	FadD28 FP inh 21.4
Cc1ccc2c(c1)COc1c3ccc(C(=O)NC(CO)C(C)C)cc3nn1-2 (configuration not stated)	none (no result: Rv3671c protease, GDH-TPI inh, FadD28 FP inh, Mtb FBA inh, Mtb UGM inh)
COc1ccccc1/C=C/C=N/NC(=O)c1ccncc1	GDH-TPI inh 43.6 (no result: Mtb hypoxia inh)
Cn1c(=O)c2cc(NC(=O)CCc3ccccc3)ccc2n1-c1ccccc1F	Mtb FBA inh 114 (no result: Rv3671c protease, Mtb hypoxia inh, Mtb UGM inh)
Cc1nn(C)c(C)c1-c1c(C#N)c(N)nc2c1CCCCCC2	Mtb FBA inh 46.5 (no result: Mtb hypoxia inh)
CC(C)(C)C(=O)CSc1ncccn1	none
O=C(NN=Cc1cc(Br)cc(Cl)c1O)c1ccc2c(c1)OCO2	none (no result: Rv3671c protease, GDH-TPI inh, FadD28 FP inh, Mtb FBA inh, Mtb UGM inh)
Oc1ccc(C=NNc2nncc(-c3ccccc3)n2)cc1	none (no result: Rv3671c protease, GDH-TPI inh, FadD28 FP inh, Mtb FBA inh, Mtb UGM inh)
S=C(c1ccc(-c2ccc(Br)cc2)o1)N1CCOCC1	none
CC=C(C)C(=O)Nc1cccc(C2=NOC3(C2)CC(C(N)=O)N(C(=O)CC(c2ccccc2)c2ccccc2)C3)c1 (configuration not stated)	none (no result: Rv3671c protease, GDH-TPI inh, FadD28 FP inh, Mtb FBA inh, Mtb UGM inh)
O=C(Cc1ccc(Br)cc1)NN=Cc1ccc(-c2cccc(C(=O)O)c2)o1	none (no result: Rv3671c protease, GDH-TPI inh, FadD28 FP inh, Mtb FBA inh, Mtb UGM inh)
CCc1cccc2c(C(=O)COC(=O)c3ccc(O)cc3)c[nH]c12	FadD28 FP inh 34
O=c1c2c(nc3cc(-c4ccc(Br)cc4)[nH]n13)CCCC2	none
